# Test results as given in PubChem BioAssay (NCATS).
# Where “and” joins values, the source holds several entries; their conditions need not be identical. Identical values can stand only once. Results filed as inconclusive are left out. A number with no mark means an inactive call. Calls of active or inactive are those of the source. The call rests on the fitted dose curve; in most records, active means well fitted curve in the direction sought with a large enough effect; inconclusive means small, poorly fitted or top-dose-only effect, or another doubt; inactive means no such curve, though single readings can be large; an effect the other way counts as inactive or inconclusive.
# Experiments:
# [1] = Viability qHTS for spleen associated tyrosine kinase inhibitor (SYKi) naive MV4-11 cells (AID 1963823); further: nearly all actives have a fitted effect of over 40% in size; further: potency means the concentration at half of the fitted maximal effect
# Procedure, shortened: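 SYK inhibitor-naive MV4-11 cells, 500 per well, exposed to compounds for 72 hr at 37 C, 5% CO2. Viability read as CellTiter-Glo luminescence after 10 min at room temperature.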
# [2] = Viability qHTS for spleen associated tyrosine kinase inhibitor (SYKi) drug resistant MV4-11 cells (AID 1963824); further: nearly all actives have a fitted effect of over 35% in size; further: potency means the concentration at half of the fitted maximal effect
# Procedure, shortened: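 SYK inhibitor-resistant MV4-11 AML cells, 500 per well, added to predispensed compounds and incubated 72 hr at 37 C, 5% CO2. Viability measured by CellTiter-Glo luminescence after 10 min at room temperature.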
# [3] = Cellular viability qHTS for adrenocortical cancer (ACC) cell line NCI-H295R (AID 1963990); further: nearly all actives have a fitted effect of over 60% in size; further: potency means the concentration at half of the fitted maximal effect
# Procedure, shortened: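 Viability of NCI-H295R after 48 h of treatment (final up to 46 uM) measured through cellular ATP luminescence.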
# [4] = Cellular viability qHTS for adrenocortical cancer (ACC) cell line SW-13 (AID 1963989); conditions: SW-13 ACC cells viability, CellTiter-Glo, 48 h; activity (max response): hits give low values; further: nearly all actives have a fitted effect of over 65% in size; further: potency means the concentration at half of the fitted maximal effect;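 on activity (max response): cells grown in serum-free medium with ITS supplement; on the % scale 0 is the no-effect control and ±100 the full control effect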
# Procedure, shortened: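 Here, serum-free SW-13 cultures were dosed up to 46 uM. Following 48 h, ATP-dependent luminescence (CellTiter-Glo) reported viable cells, and logistic modeling produced IC50 values.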
# [5] = Quantitative highthroughput screen to assess conditional lethalithy of NOMO1 cells grown in Human Plasma-Like Medium with dialyzed fetal bovine serum (HPLM+ds) (AID 1963878);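 further: 100% = DMSO wells and 0% = empty wells on each plate; nearly all actives have a fitted effect of over 35% in size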
# Procedure, shortened: (§1)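 Each medium arm—HPLM with 10% dialyzed FBS, or RPMI1640 with 5 mM glucose and 10% untreated or dialyzed FBS—was screened against an 11-point, 3-fold compound titration for 48 h at 37 °C, with CellTiter-Glo luminescence as endpoint.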
# [6] = Quantitative highthroughput screen to assess conditional lethalithy of P12 Ichikawa cells grown in Human Plasma-Like Medium with dialyzed fetal bovine serum (HPLM+ds) (AID 1963879); conditions: Potency: viability; further: nearly all actives have a fitted effect of over 35% in size; further: potency means the concentration at half of the fitted maximal effect; on Viability: series mostly up to about 46 µM
# Procedure, shortened: as §1
# [7] = Quantitative highthroughput screen to assess conditional lethalithy of P12 Ichikawa cells grown in RPMI1640 with untreated serum (RPMI+s) (AID 1963881); conditions: Potency: viability; further: nearly all actives have a fitted effect of over 35% in size; further: potency means the concentration at half of the fitted maximal effect;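 on Viability: series mostly up to about 46 µM; 100% = DMSO wells and 0% = empty wells without cells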
# Procedure, shortened: as §1
# [8] = Quantitative highthroughput screen to assess conditional lethalithy of SEM cells grown in Human Plasma-Like Medium with dialyzed fetal bovine serum (HPLM+ds) (AID 1963882); further: nearly all actives have a fitted effect of over 35% in size; further: potency means the concentration at half of the fitted maximal effect; on Viability: series mostly up to about 46 µM
# Procedure, shortened: as §1
# [9] = Quantitative highthroughput screen to assess conditional lethalithy of NOMO1 cells grown in RPMI1640 with untreated serum (RPMI+s) (AID 1963876); further: nearly all actives have a fitted effect of over 35% in size; further: potency means the concentration at half of the fitted maximal effect;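 on Viability: 100% = DMSO wells and 0% = empty wells without cells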
# Procedure, shortened: as §1
# [10] = Quantitative highthroughput screen to assess conditional lethalithy of P12 Ichikawa cells grown in RPMI1640 with dialyzed fetal bovine serum (RPMI+ds) (AID 1963880); conditions: Potency: P12-Ichikawa viability
# Procedure, shortened: as §1
# [11] = Quantitative highthroughput screen to assess conditional lethalithy of SEM cells grown in RPMI1640 with unreated serum (RPMI+s) (AID 1963883); further: nearly all actives have a fitted effect of over 35% in size; further: potency means the concentration at half of the fitted maximal effect;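 on Viability: 100% = DMSO wells and 0% = empty wells without cells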
# Procedure, shortened: as §1
# [12] = Quantitative highthroughput screen to assess conditional lethalithy of SEM cells grown in RPMI1640 with dialyzed fetal bovine serum (RPMI+ds) (AID 1963884)
# Procedure, shortened: as §1
# [13] = Quantitative highthroughput screen to assess conditional lethalithy of NOMO1 cells grown in RPMI1640 with dialyzed fetal bovine serum (RPMI+ds) (AID 1963877); further: potency means the concentration at half of the fitted maximal effect; nearly all actives have a fitted effect of over 30% in size
# Procedure, shortened: as §1
smiles,measurement,setting,value
C/C=C(\C)C(=O)N[C@@H](c1ccccc1)[C@@H](O)C(=O)O[C@H]1C[C@@]2(O)[C@@H](OC(=O)c3ccccc3)[C@@H]3[C@]4(OC(C)=O)CO[C@@H]4C[C@H](O)[C@@]3(C)C(=O)[C@H](OC(C)=O)C(=C1C)C2(C)C,Potency,[1],20.9 nM (active)
same,Potency,[2],23.5 nM (active)
same,Potency,[3],891 nM (active)
Cc1cccc(C)c1NC1=NCCCS1,Potency,[1],inactive
same,Potency,[2],inactive
same,Potency,[3],inactive
NC(=O)OCCCc1ccccc1,Potency,[1],inactive
same,Potency,[2],inactive
same,Potency,[3],inactive
CCC(OC(C)=O)C(CC(C)NC)(c1ccccc1)c1ccccc1 (configuration not stated),Potency,[1],43700 nM (active)
same,Potency,[2],31000 nM (active)
same,Potency,[4],28.2 µM (active)
same,Potency,[3],15800 nM (active)
Cc1nnc2n1-c1sc(CCc3ccc(CC(C)C)cc3)cc1C(c1ccccc1Cl)=NC2C (configuration not stated),Potency,[1],5800 nM (active)
same,Potency,[2],4110 nM (active)
same,Potency,[3],8200 nM (active)
COC1=C[C@@H]2[C@@H]3Cc4ccc(OC)c(O)c4[C@]2(CCN3C)CC1=O,Potency,[1],inactive
same,Potency,[5],inactive
same,Potency,[6],inactive
same,Potency,[7],inactive
same,Potency,[8],inactive
same,activity (max response),[4],-18.4%
same,Potency,[3],inactive
C[N+]1(CCF)[C@@H]2CC[C@H]1CC(OC(=O)C(O)(c1ccccc1)c1ccccc1)C2 (some centres not stated),Potency,[1],inactive
same,Potency,[2],inactive
same,Potency,[3],inactive
C[C@@H](N)[C@@H](O)c1ccccc1,Potency,[1],inactive
same,Potency,[2],inactive
same,activity (max response),[4],3.81%
same,Potency,[3],inactive
CN[C@@H]1Cc2cccc3[nH]c(=O)n(c23)C1,Potency,[1],inactive
same,Potency,[9],inactive
same,Potency,[5],inactive
same,Potency,[10],inactive
same,Potency,[7],inactive
same,Potency,[11],inactive
same,Potency,[12],inactive
same,activity (max response),[4],-9.99%
same,Potency,[3],inactive
CN(C)NC(=O)CCC(=O)O,Potency,[1],inactive
same,Potency,[2],inactive
same,activity (max response),[4],-24.4%
same,Potency,[3],inactive
COCC(=O)N(c1c(C)cccc1C)C(C)C(=O)OC (configuration not stated),Potency,[1],inactive
same,Potency,[2],inactive
same,activity (max response),[4],0.998%
same,Potency,[3],inactive
COc1ccc(Cc2nccc3cc(OC)c(OC)cc23)cc1OC,Potency,[1],6.68 µM (active) and 2.35 µM (active)
same,Potency,[2],7.5 µM (active) and 2.95 µM (active)
same,Potency,[3],inactive
C=CCN1CC[C@]23c4c5ccc(O)c4O[C@H]2C(=O)CC[C@@]3(O)[C@H]1C5,Potency,[1],inactive
same,Potency,[2],inactive
same,activity (max response),[4],-2.59%
same,Potency,[3],inactive
CCO[C@H]1O[C@@H]2OC3(C)CC[C@H]4[C@H](C)CC[C@@H]([C@H]1C)[C@@]24OO3,Potency,[1],4220 nM (active)
same,Potency,[2],2990 nM (active)
same,Potency,[3],inactive
C1CCC(NC2CCCCC2)CC1,Potency,[1],inactive
same,Potency,[2],inactive
same,Potency,[3],inactive
Nc1ccc(Cl)cc1C(=O)c1ccccc1F,Potency,[1],inactive
same,activity (max response),[4],-12.6%
O=C(O)CNC(=O)c1c(O)c2ccccc2n(Cc2ccccc2)c1=O,Potency,[1],inactive
same,Potency,[11],inactive
same,activity (max response),[4],3.51%
Clc1ccc(CCC(Cn2ccnc2)Sc2c(Cl)cccc2Cl)cc1 (configuration not stated),Potency,[1],18600 nM (active)
same,Potency,[2],11.9 µM (active) and 18.6 µM (active)
same,Potency,[3],20.6 µM (active) and 35.5 µM (active)
Cn1c(COP(=O)(NCCBr)NCCBr)cnc1[N+](=O)[O-],Potency,[1],10500 nM (active)
same,Potency,[2],5900 nM (active)
same,Potency,[3],inactive
C[C@@H]1O[C@@H](O[C@@H]2C=C3CC[C@@H]4[C@H](CC[C@]5(C)[C@@H](c6ccc(=O)oc6)CC[C@]45O)[C@@]3(C)CC2)[C@H](O)[C@H](O)[C@H]1O,Potency,[1],6 nM (active)
same,Potency,[2],7.5 nM (active)
same,Potency,[4],11.2 nM (active) and 7.3 nM (active)
same,Potency,[3],11.2 nM (active) and 7.3 nM (active)
Cc1sc2c(c1C)C(c1ccc(Cl)cc1)=N[C@@H](CC(=O)OC(C)(C)C)c1nnc(C)n1-2,Potency,[1],105 nM (active)
same,Potency,[9],526 nM (active)
same,Potency,[13],372 nM (active)
same,Potency,[6],1660 nM (active)
same,Potency,[7],1870 nM (active)
same,Potency,[8],166 nM (active)
same,Potency,[11],235 nM (active)
same,Potency,[3],3980 nM (active)
CCC1(c2ccccc2)CCC(=O)NC1=O (configuration not stated),Potency,[1],21100 nM (active)
same,Potency,[2],13300 nM (active)
same,activity (max response),[4],7.87%
same,Potency,[3],inactive
C/C(=C\c1csc(C)n1)[C@@H]1C[C@@H]2O[C@@H]2CCC[C@H](C)[C@H](O)[C@@H](C)C(=O)C(C)(C)[C@@H](O)CC(=O)O1,Potency,[1],5.2 nM (active)
same,Potency,[2],5.8 nM (active)
same,Potency,[3],22.4 nM (active)
O=C(NCCCNc1nc(Nc2ccc(N3CCOCC3)cc2)ncc1C1CC1)C1CCC1,Potency,[1],118 nM (active)
same,Potency,[2],166 nM (active)
same,Potency,[3],inactive
CO/C1=C/C(C)=C\[C@@H](C)[C@@H](O)[C@@H](C)C/C(C)=C\C=C/[C@H](OC)[C@@H]([C@@H](C)[C@@H](O)[C@H](C)[C@@]2(O)C[C@@H](O)[C@H](C)[C@@H](C(C)C)O2)OC1=O,Potency,[1],22.1 nM (active)
same,Potency,[2],22.1 nM (active)
same,Potency,[4],0.245 µM (active)
same,Potency,[3],43.5 nM (active)
